Bioassay records from PubChem BioAssay.
Shown are actives, neighbours in structure and some others; about 10% of the full set was active somewhere.
PLK1 PBD block: qHTS for Inhibitors of PLK1-PDB (polo-like kinase 1 - polo-box domain): Primary Screen; Serine/threonine-protein kinase PLK1 (Homo sapiens), P53350; Plk1 PBD binding of FITC phosphopeptide, fluorescence polarization; Potency, µM, usual class: inhibitors; actives 2.8% (n = 360,000); also: series mostly up to about 57 µM; nearly all actives have a fitted effect of over 65% in size
Target sequence (P53350 whole entry, looked up, the tested form may be a part): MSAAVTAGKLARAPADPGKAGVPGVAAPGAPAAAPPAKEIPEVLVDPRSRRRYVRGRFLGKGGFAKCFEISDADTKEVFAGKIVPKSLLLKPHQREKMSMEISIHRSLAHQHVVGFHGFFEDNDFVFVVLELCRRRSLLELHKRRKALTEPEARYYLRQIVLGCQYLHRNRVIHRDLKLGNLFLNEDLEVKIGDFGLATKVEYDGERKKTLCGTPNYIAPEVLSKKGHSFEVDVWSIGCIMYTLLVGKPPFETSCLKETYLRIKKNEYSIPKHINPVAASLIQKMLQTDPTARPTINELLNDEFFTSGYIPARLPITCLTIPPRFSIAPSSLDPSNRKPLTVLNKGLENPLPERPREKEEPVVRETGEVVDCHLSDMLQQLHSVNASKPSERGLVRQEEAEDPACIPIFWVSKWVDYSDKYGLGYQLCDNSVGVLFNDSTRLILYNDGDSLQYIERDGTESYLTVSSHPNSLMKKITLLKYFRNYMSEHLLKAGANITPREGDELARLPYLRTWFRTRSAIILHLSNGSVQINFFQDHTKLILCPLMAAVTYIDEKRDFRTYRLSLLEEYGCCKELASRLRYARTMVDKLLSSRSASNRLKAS
VDR inhibitor: Inhibitors of the vitamin D receptor (VDR): qHTS. VDR-SRC2-3 peptide fluorescence polarization, 2 h. Potency, µM, actives largely listed as inhibitors. actives 0.93% (n = 400,000). AID 504847, 2011
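After 23 nl compound addition and a short centrifugation, plates sat for 2 hours at ambient temperature; polarization of fluorescence then indicated loss of VDR binding to peptide SRC2-3.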
Sfp inh: qHTS Assay for Inhibitors of Bacillus subtilis Sfp phosphopantetheinyl transferase (PPTase); Biochemical Sfp PPTase activity, qHTS; Potency, µM, usual class: inhibitors; actives 3.5% (n = 310,000); AID 1490, 2009;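 also: the enzyme is Sfp with the accession as filed and its product quenches rhodamine fluorescence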
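Reaction rates are the 30-min fluorescence difference (ex 525, em 598 nm) in wells containing 15 nM Sfp, 5 uM rhodamine-CoA and 12.5 uM BHQ-2-YbbR at pH 7.6 with 10 mM MgCl2.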
CCT chaperon mod: High-Throughput Screening for Modulators of Cytosolic Chaperonin Activity; purified chaperonin ATPase assay, HTRF ADP detection, 30 min; activity change, % (concentration not given with the values), hits read low; actives 0.3% (n = 360,000); AID 651819, 2012; in the data active = activity change below about -30%
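ATPase activity: ADP formed was measured by HTRF Transcreener (665/615 nm ratio) after 30 min at 37 deg C with 10 uM ATP. Compounds screened at one 76 uM concentration against 40 or 20 nM TRiC in Tris pH 7.4/KCl/MgCl2/DTT buffer.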
G9a inh: qHTS Assay for Inhibitors of Histone Lysine Methyltransferase G9a | Histone-lysine N-methyltransferase EHMT2 (Homo sapiens), Q96KQ7 | G9a H3K9 monomethylation, AlphaScreen, 2 h | Potency, µM (top dose mostly 102 µM), most hits filed as inhibitors | actives 8.8% (n = 350,000) | AID 504332, 2011; also: nearly all actives have a fitted effect of over 75% in size
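Using a bead-based AlphaScreen, monomethylated H3K9 product from 2 h room-temperature reactions (G9a 20 nM, peptide 500 nM, SAM 20 uM) was detected with 0.5 ug/mL rabbit anti-H3K9me1 antibody.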
MmCpn inh: Inhibitors of TCP-1 ring complex (TRiC) of Methanococcus maripaludis (MmCpn): qHTS | purified Mm-Cpn ATPase, ADP Transcreener TR-FRET | Potency, µM (series often up to 76.9 µM), most hits filed as inhibitors | actives 0.031% (n = 330,000) | AID 504842, 2011; also: nearly all actives have a fitted effect of over 80% in size
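ATPase read-out: TR-FRET ADP immunoassay (anti-ADP Eu cryptate vs ADP-d2), ex 320 nm, em 590/665 nm; signal drops as ADP forms. Enzyme 25 nM, ATP 10 uM, 30 min at 37°C after 10 min compound preincubation.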
Numbers stand for hits; n = inactive; u = inconclusive; x = not tested or not shown; [ ] = remark or other dose. Unless noted, calls follow the shape of the dose curve; as a rule, active = well fitted curve in the direction sought with a large enough effect; inconclusive = small, poorly fitted or top-dose-only effect, or another doubt; inactive = no such curve, though single readings can be large; an effect the other way counts as inactive or inconclusive.

SMILES	PLK1 PBD block	VDR inhibitor	Sfp inh	CCT chaperon mod	G9a inh	MmCpn inh
Cc1ccc(-c2nc3ncccc3o2)cc1NC(=O)COc1ccc(C(C)C)cc1	x	n	x	x	14µM	x
Clc1cccc(-c2nnc(SCc3nc4ccccc4[nH]3)n2Cc2ccco2)c1	n	n	n	n	39.8µM	n
CCN(CC)S(=O)(=O)c1ccc(O)c(NC(=O)c2ccc(N3CCOCC3)c([N+](=O)[O-])c2)c1	21µM	u	u	n	7.1µM	n
O=C(c1cc(C(F)(F)F)cc(C(F)(F)F)c1)N1CCC2(CCCN(c3ccncc3)C2)CC1	x	n	n	x	n[12.7 µM]	x
O=C(NC(=S)Nc1cc(S(=O)(=O)N2CCOCC2)ccc1O)c1ccco1	12µM	u	45µM	n	10µM	n
O=C(/C=C/c1ccco1)Nc1nc(-c2ccc(F)c(F)c2)cs1	n	n	22µM	n	x	n
COc1cc(CN2CCCCCC2)cc([N+](=O)[O-])c1O	n	n	n	n	n[0.501 µM]	n
N#Cc1nc(-c2cccs2)oc1NCc1ccc2c(c1)OCO2	n	n	n	n	44.7µM	n
O=c1[nH][nH]c2c1[C@H](c1ccccc1)O[C@H](C1CCCCC1)C2	12µM	x	x	n	x	x
Cc1ccsc1/C=N/n1c(-c2ccco2)n[nH]c1=S	n	n	n	n	0.794µM	n
COc1cc(/C=C/C(=O)N2CCN(C)CC2)cc(S(=O)(=O)N2CCc3ccccc32)c1OC	n	n	n	n	x	n
COc1cc(CNC(=O)c2sc3ncccc3c2-n2cccc2)cc(OC)c1OC	x	n	x	x	n	x
CC(C)C[C@@H](CN)NC(=O)c1nc[nH]c1C(=O)N[C@@H](Cc1ccccc1)C(=O)CNC[C@H](C)NC(=O)c1nc[nH]c1C(=O)N[C@@H](CC(C)C)C(=O)O	n	n	x	n	x	x
O=C(Cl)CCCCCCCC(=O)Cl	x	n	n	x	x	x
COc1cccc(CNC(=O)Cn2c(=O)oc3cc(S(=O)(=O)N4CCCC4)ccc32)c1	x	n	x	x	n	x
COc1cc(NC(=O)CSc2ccc(-c3sc(C)nc3C)nn2)cc(OC)c1	x	n	x	x	n	x
CC(C)(C)c1ccc(/C=C/C(=O)Nc2ccc(S(N)(=O)=O)cc2)cc1	x	n	x	x	u	x
Cc1cccc(CC(Cc2nc3ccccc3[nH]2)c2nc3ccccc3[nH]2)c1 (stereo unspecified)	n	n	39.8µM	n	u	n
Cc1ccc2[nH]c3c(N4CCN(Cc5ccc6c(c5)OCO6)CC4)ncnc3c2c1	x	x	n	x	50µM	n
S=C(NCC1CCCO1)N1CCN(c2ccccc2)CC1 (stereo unspecified)	n	n	n	n	n	n
COc1ccc(-c2cc(-c3ccccc3)nc(SC(C)C(=O)O)c2C#N)cc1 (stereo unspecified)	26.7µM	u	n	n	u	n
CN1CCO/C1=C(\C(Cl)=C(Cl)Cl)[N+](=O)[O-]	u	n	n	n	20µM	n
CCN(CC)c1ccc(/C=N/NC(=O)CN2CCCc3ccccc32)cc1	n	n	n	n	25µM	n
CC(=O)N1CCc2c(sc3c2c(=O)n(-c2ccc(C)cc2)c(=O)n3Cc2ccccc2C)C1	x	n	x	x	n	x
COc1ccc(CCN(C)Cc2cccc3ccccc23)cc1OC	n	u	n	n	n[0.501 µM]	n
SMILES	PLK1 PBD block	VDR inhibitor	Sfp inh	CCT chaperon mod	G9a inh	MmCpn inh
Cc1ccc(-n2c(O)c(C=Nc3ccccc3-c3n[nH]c(=S)[nH]c3=O)c3ccccc3c2=O)cc1C	30µM	n	n	n	u	n
Cc1ccc(-c2nc(C#N)c(N3CCC(C)CC3)o2)cc1	n	n	n	n	10µM	n
COc1cc(-c2ccno2)ccc1S(=O)(=O)N1CCN(c2ccc(F)cc2)CC1	x	n	x	x	n	x
CCOC(=O)N1CCN(c2nc3ccccc3nc2C(C#N)S(=O)(=O)c2ccc(C)cc2)CC1 (stereo unspecified)	n	n	n	n	44.7µM	n
O=C1CCC(=O)N1c1ccc(NCCc2cccc(F)c2)c([N+](=O)[O-])c1	n	n	n	n	n	n
CCCn1c(-c2ccncc2)n[nH]c1=S	n	n	u	n	u	n
CCOc1ccc(N2CC(C(=O)OCC(=O)c3ccc(OC)cc3)CC2=O)cc1 (stereo unspecified)	29.9µM	u	n	n	n	n
Cc1ccccc1CSc1cn(CC(=O)N2CCCCCC2)c2ccccc12	x	n	x	x	n	x
CCOC(=O)c1c(C)n(C)c2cc([N+](=O)[O-])c(O)c([N+](=O)[O-])c12	21µM	n	n	n	n	n
